Compound activity: PubChem, several laboratories
Most compounds without a hit are left out; they make up all but 4.6% or so of the library.
tim10-1 inh – tim10-1 yeast growth inhibition | S. cerevisiae tim10-1 ts strain growth, BacTiter-Glo, 24 h | inhibition, % at 20 µM | 330,000 tested, 2.2% active | AID 463190;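 active = inhibition of at least 40%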;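 note: mutant grown at 25 °C; 0% = DMSO wells with yeast and 100% = wells holding no yeast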
tim23-1 inh – inhibits growth of tim23-1 mutant yeast | S. cerevisiae tim23-1 growth, BacTiter-Glo luminescence, 24 h | inhibition, % at 20 µM | 330,000 tested, 1.3% active | AID 463212;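 active = growth inhibition of the mutant yeast at or above 50%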;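 note: temperature-sensitive mutant grown at 25 °C; plate controls were DMSO-treated mutant yeast for no effect and medium wells lacking yeast for full effect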
SKKanGAS inh – blocks kanamycin growth of S. pyogenes SKKanGAS strain; BacTiter-Glo, 6 h; inhibition, % at 7.5 µM; 300,000 tested, 1.3% active; AID 1662;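 active = mean replicate score, as percent of positive control median, at least 50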;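 note: strain carries kanamycin resistance gene driven by streptokinase promoter and grows in 40 µg/ml kanamycin; loss of luminescence reflects streptokinase promoter inhibition or plain growth inhibition; 0% = median of DMSO wells and 100% = positive control at its reference dose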
TIM10 inh – growth inhibitors of TIM10 yeast strain | S. cerevisiae TIM10 strain growth, BacTiter-Glo luminescence, 24 h | inhibition, % at 10 µM | 330,000 tested, 1.4% active;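 active = inhibition of 40% or more at the single tested concentration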;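 note: wild-type TIM10 isogenic control strain grown at permissive 25 °C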
NALP3 yeast inh – NALP3 inhibition in yeast; inhibition, % at 10 µM; 330,000 tested, 0.39% active; Yeast reconstituted NLRP3/ASC/caspase-1, beta-gal luminescence, 24 h;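 active = inhibition of 50% or more; inactive = inhibition below 50%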;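 note: plate controls were induced DMSO wells for no effect and uninduced yeast grown without galactose for full effect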
PfHsp90 set2 – reduces growth (ATP signal) of yeast expressing P. falciparum Hsp90 | S. cerevisiae expressing PfHsp90, BacTiter-Glo ATP, 48 h; yeast lacking PDR1 and PDR3 efflux regulators | inhibition, % at 9.4 µM | 310,000 tested, 0.32% active | AID 504621;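 active = every replicate shows inhibition above about 80%, whatever the replicate mean, limit read from the data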;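 note: 0% = DMSO neutral controls and 100% = 20 µM radicicol positive controls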
tim10-1 confirm – tim10-1 yeast growth inhibition, confirmed; S. cerevisiae tim10-1 ts strain growth, BacTiter-Glo, 24 h; 7,400 tested, 56% active; inhibition, % at 20 µM; shares compounds with tim10-1 inh;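 active = inhibition of yeast growth at or above a set limit in either of two repeat tests at 20 µM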;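 note: tim10-1 mutant grown at permissive 25 °C to find synthetic lethal compounds; 0% = DMSO yeast wells and 100% = medium wells without yeast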
tim10 confirm – TIM10 yeast growth inhibition, confirmed. shares compounds with TIM10 inh. S. cerevisiae tim10 strain growth, BacTiter-Glo luminescence, 24 h. inhibition, % at 10 µM. 4,600 tested, 63% active. AID 463215;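 active = inhibition of yeast growth at or above a set limit in either of two replicates at 10 µM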;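 note: this counterscreen used the strain with wild-type TIM10; 0% = yeast with DMSO and 100% = medium wells lacking yeast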
tim23-1 conf – tim23-1 yeast growth inhibition, confirmed; inhibition, % at 20 µM; 4,400 tested, 83% active; S. cerevisiae tim23-1 growth, BacTiter-Glo luminescence, 24 h; shares compounds with tim23-1 inh;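 active = inhibition above about 39% in either of two replicate wells at 20 µM, limit read from the data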;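 note: temperature-sensitive tim23-1 mutant grown at 25 °C; 0% = DMSO wells with yeast and 100% = medium wells without yeast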
* hit, by the source's call; / = no result given.

SMILES | tim10-1 inh | tim23-1 inh | SKKanGAS inh | TIM10 inh | NALP3 yeast inh | PfHsp90 set2 | tim10-1 confirm | tim23-1 conf | others
Cc1cccc(N2CCN(C(=O)CCC(=O)N3CC(C)Oc4ccccc43)CC2)c1C (stereo unspecified) | 32 | 47 | -2 | 11 | 17 | -2 | / | /
O=C(Nc1ccccc1O)c1ccccc1O | -7 | 1 | 3 | 14 | 7 | 4 | / | /
CC(C)CNS(=O)(=O)c1ccc(CCC(=O)NCCC2=CCCCC2)cc1 | -5 | 3 | -8 | -7 | 19 | 18 | / | /
Cc1cc(NC(=O)c2ccoc2C)no1 | 6 | 13 | 2 | -2 | 20 | 14 | / | /
O=C(OC1CCCCC1)c1ccc(NC(=O)c2ccco2)cc1 | 44* | 54* | 0 | 23 | 11 | 17 | 30 | 70*
COCCn1c(SCC(=O)Nc2ccc(OC)c(S(N)(=O)=O)c2)nc2ccccc2c1=O | 5 | 1 | -14 | 13 | -8 | 2 | / | /
CCN(CC)c1ccc2c(c1)oc(=O)c1c(Cl)cc(=O)oc12 | 78* | 73* | 14 | 89* | 6 | -21 | 82* | 81* | tim10 confirm=61*
Cc1ccccc1CNC(=O)Cc1ccccc1[N+](=O)[O-] | 10 | 16 | -1 | -2 | 12 | 36 | / | /
CC1=NOC(=O)/C1=C/c1ccc(-c2ccc(Cl)cc2)o1 | 44* | 65* | / | 65* | 15 | 105* | 8 | -90 | tim10 confirm=69*
CCOC(=O)/C(C#N)=C1\C(=O)N(Cc2ccccc2)c2ccccc21 | 43* | 53* | -2 | 31 | 13 | 7 | 30 | 53*
COc1ccc(C(=O)/C=C2/C(=O)Nc3ccccc32)cc1 | 84* | 88* | 2 | 91* | 38 | 11 | 88* | 85* | tim10 confirm=80*
COc1cccc(/C=C2\C(=O)N(c3cccc(C)c3)C(=O)c3ccccc32)c1 | 43* | 75* | 5 | 41* | 0 | -58 | 46* | 68* | tim10 confirm=46*
COc1ccccc1NC(=O)Nc1ccc(-n2ccc(C(F)(F)F)n2)cc1 | 54* | 64* | 3 | 30 | 16 | 10 | 50* | 60*
COC(=O)C1=C(C)OC(N)=C(C#N)C1c1cc2cccc(C)c2nc1Cl (stereo unspecified) | 44* | 64* | -5 | 29 | 23 | / | 29 | 58*
O=C(Nc1nc2c(Cl)ccc(Cl)c2s1)C1CC1 | 40 | 30 | 6 | 35 | 8 | 19 | / | /
O=C(Cn1ccc(C(F)(F)F)n1)N=Nc1c(O)[nH]c2ccccc12 | 15 | 11 | -17 | 24 | 8 | -13 | / | /
COc1ccc([C@H]2Oc3cc(O)cc(O)c3C(=O)C2[C@@H]2C(=O)c3c(O)cc(O)cc3O[C@@H]2c2ccc(OC)cc2)cc1 (stereo partly specified) | 49* | 60* | 100* | 15 | 3 | / | 46* | 49*
COc1ccc(-c2coc3cc(OC(C)=O)ccc3c2=S)cc1 | / | / | / | / | / | -42 | / | /
O=C1c2ccccc2C(=O)C2OC12 (stereo unspecified) | 59* | 79* | 21 | 34 | -25 | / | 38* | 74*
O=[N+]([O-])c1ccc(NCc2ccc(Cl)cc2)nc1 | 35 | 32 | -2 | 20 | 18 | 3 | / | /
CC[n+]1c(/C=C2\C=C(C)CC(C)(C)C2)sc2ccccc21 | 45* | 51* | -1 | 37 | 16 | 16 | 39* | 55*
Cn1c(N)c(C(=O)COC(=O)/C=C/c2ccc(Cl)c(Cl)c2)c(=O)n(C)c1=O | 1 | 0 | / | -10 | 12 | 9 | / | /
CCN(C(=O)COC(=O)c1cc([N+](=O)[O-])ccc1N1CCOCC1)C1CCS(=O)(=O)C1 (stereo unspecified) | -1 | 13 | -3 | -5 | 11 | 11 | / | /
COC(=O)CCCC(=O)NC1CCCc2c1cnn2-c1ccc(F)cc1F (stereo unspecified) | 6 | 19 | -2 | -5 | 0 | 7 | / | /
COc1ccc(C(C[N+](=O)[O-])c2c(-c3ccccc3)cc3ccccn23)c(OC)c1 (stereo unspecified) | 70* | 73* | 1 | 60* | 13 | -9 | 67* | 91* | tim10 confirm=67*
SMILES | tim10-1 inh | tim23-1 inh | SKKanGAS inh | TIM10 inh | NALP3 yeast inh | PfHsp90 set2 | tim10-1 confirm | tim23-1 conf | others
Cc1c(CC(=O)N2CCC(C(N)=O)CC2)c(=O)oc2cc3c(cc12)CCC1(CCCCC1)O3 | 7 | 9 | 5 | 6 | 2 | 1 | / | /
COc1ccc(C2CC(C(F)(F)F)n3nc(C(=O)NCCCn4ccnc4)cc3N2)cc1OC (stereo unspecified) | 9 | -5 | 2 | 4 | 6 | 22 | / | /
O=C(CCS(=O)(=O)c1ccccc1)N1CCN(c2ccccc2)CC1 | -21 | -2 | -10 | -12 | 32 | -3 | / | /
O=C(/C=C/c1ccccc1Cl)c1ccc(O)cc1 | 40* | 63* | 0 | 38 | 30 | 110* | 29 | 59*
Cn1c(N)c(C(=O)COC(=O)CCc2nc3ccccc3s2)c(=O)n(C)c1=O | 12 | -8 | -1 | -2 | -3 | 21 | / | /
Oc1c(N=Nc2ccccn2)ccc2ccccc12 | 72* | 53* | 69* | 41* | 20 | / | 53* | 76* | tim10 confirm=46*
COc1ccc(O)c(-c2cc(-c3cccs3)[nH]n2)c1 | 43* | 64* | -4 | 37 | 32 | -10 | 16 | 69*
COc1ccc(/C=N/n2c(C3CCCCC3)n[nH]c2=S)c(OC)c1 | 40* | 58* | -2 | 29 | 14 | -8 | 20 | 48*
Cc1ccccc1OCC(=O)Nc1cc(S(=O)(=O)N2CCCCC2)ccc1N1CCN(C)CC1 | 2 | 4 | -9 | 5 | 2 | 11 | / | /
COc1cc(-c2nnc(SCC(=O)Nc3ccc(C(=O)O)cc3)o2)cc(OC)c1OC | -10 | -2 | / | -6 | 1 | 9 | / | /
O=C(/C=C/c1ccc(F)cc1)c1ccccc1Br | 47* | 62* | 8 | 44* | 15 | 59 | 64* | 58* | tim10 confirm=64*
O=C(Nc1nccs1)c1ccc(S(=O)(=O)c2ccccc2)cc1 | 7 | -6 | 2 | 4 | -5 | 4 | / | /
Cc1ccc(C)c2sc(N3CCN(C(=O)c4ccc([N+](=O)[O-])o4)CC3)nc12 | 70* | 73* | 65* | -102 | 35 | / | 60* | 7
COc1ccc2cc(C3=CCCCC3)ncc2c1 | 2 | 31 | / | -7 | 45 | -8 | / | /
COc1ccc(/C=C2\CCc3ccccc3C2=O)cc1O | 54* | 65* | 5 | 45* | 36 | 21 | 41* | 59* | tim10 confirm=42*
COc1cc(/C=N/NC(=S)NC2CC3CCC2C3)ccc1O (stereo unspecified) | 42* | 68* | -32 | 49* | -12 | -2 | 24 | 52* | tim10 confirm=43*
